PubChem BioAssay AID1907 (The Scripps Research Institute Molecular Screening Center, 2009)
Out of some 1,900 compounds screened, about 1,200 (63%) were called active. The set was probably picked from earlier hits. Only a sample is shown. Values without a mark were called inactive. Rule as the data show it: active = inhibition above about 22%; inactive = the rest.

Experiment: rat intestinal IEC-6 viability loss – cell-based, luminescence, cytotoxicity control, confirmation (AID 1907);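 also: 0% = vehicle and 100% = reference cytotoxic drug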
Details: IEC-6 rat intestinal epithelial viability, at 5 µM, active compounds read high

| SMILES | inhibition |
| --- | --- |
| Cc1cc2ccccn2c1C(C[N+](=O)[O-])c1c(F)cccc1Cl (stereo not drawn) | 10.8% |
| CC1=CC(=Cc2sc3ccccc3[n+]2C)C=C(C)O1 | 32.9% (active) |
| COc1cc(-n2c(=S)[nH]c3ccc(C)cc3c2=O)c(Cl)cc1Cl | -14.8% |
